# IMPase Li cell = membrane-permeable IMPase blocker, potentiated with lithium. CHO-M1 cells, IP1 TR-FRET (IP-One), carbachol + lithium. Potency, µM (titrated, usually from 59.4 µM), inactives show top-dose activity, negative = IMPase inhibition, hits mostly inhibitors. actives 0.35% (n = 210,000). AID 1457; active = well fitted curve in the direction sought with a large enough effect; inconclusive = small, poorly fitted or top-dose-only effect, or another doubt; inactive = no such curve, though single readings can be large; an effect the other way counts as inactive or inconclusive;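 also: IP1 builds up when IMPase is blocked and the TR-FRET signal falls; potency is read from the fitted curve at half-maximal effect; plate controls were basal vehicle for no effect and high inhibitor control for full effect; nearly all actives have a fitted effect of over 50% in size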
#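 Concentration–response in CHO-M1 cells, lithium-potentiated; 30 min at 37C. IP1 detected by competitive TR-FRET after 10 min lysis at RT. Hill-fitted AC50.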
# IMPase cell inh = IMPase inhibition in cells | inhibition (IP1 accumulation), % at 46.1 µM | 120,000 tested, under 10 active | CHO-M1 cells, IP1 accumulation, HTRF TR-FRET ratio | AID 901 | P97697; active = well fitted curve in the direction sought with a large enough effect in the signal ratio, not every such curve was filed as active; inconclusive = small, poorly fitted or top-dose-only effect, or a change in a side signal; inactive = no such curve, though single readings can be large or run the other way; the % refers to the signal ratio;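 also: cells stimulated with carbachol in lithium chloride buffer; plate controls were DMSO basal wells for no effect and reference inhibitor wells for full effect; higher means more IMPase inhibition seen as more IP1 and lower FRET ratio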
# Target sequence (P97697 whole entry, looked up): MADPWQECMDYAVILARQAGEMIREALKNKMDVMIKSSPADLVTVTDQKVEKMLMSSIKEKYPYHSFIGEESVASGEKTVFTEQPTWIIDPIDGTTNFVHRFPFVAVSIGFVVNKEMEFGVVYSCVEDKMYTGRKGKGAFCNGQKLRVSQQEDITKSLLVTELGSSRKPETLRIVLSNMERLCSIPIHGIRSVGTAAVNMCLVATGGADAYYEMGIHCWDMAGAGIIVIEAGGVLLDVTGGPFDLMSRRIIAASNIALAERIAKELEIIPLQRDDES
#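 Measured: the HTRF emission ratio (665/620 nm) plus the 620 nm donor channel, each fitted to the Hill equation to give AC50. Cells were CHO-M1 given compounds up to 46 uM and a 30 min carbachol stimulation at 37C.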
# ALOX12 inhib = blocks human 12-lipoxygenase activity. P18054. purified 12-hLO, xylenol orange hydroperoxide absorbance. Potency, µM (highest dose often 57.1 µM), for the others: at the highest dose activity change, negative = inhibition, most hits filed as inhibitors. actives 0.12% (n = 150,000). AID 1452; active = well fitted curve in the direction sought with a large enough effect; inconclusive = small, poorly fitted or top-dose-only effect, or another doubt; inactive = no such curve, though single readings can be large; an effect the other way counts as inactive or inconclusive; also: potency is read from the fitted curve at half-maximal effect; nearly all actives have a fitted effect of over 55% in size
#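 150 nM 12hLO, 25 mM Hepes pH 7.0 + 0.01% Triton X-100; cpd preinc 15 min RT; 40 uM arachidonic acid, 30 min RT; Fe-XO 30 min; A573/A405 ratio as read-out.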
# PNC assembly inh = blocks assembly of the perinucleolar compartment; PC3M PTB-GFP, PNC prevalence imaging, 16 h; stronger effect = lower value; activity change (PNC), negative = inhibition, % at 10 µM; actives 3.1% (n = 140,000); AID 2417;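 active = readout at or below -70, meaning at least 70% loss of cells showing the perinucleolar compartment, a nuclear body marking cancer cells; inconclusive = readout between -30 and a set limit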;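 also: plate controls were DMSO wells for no effect and camptothecin positive control wells for full effect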
#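 PC3M cells stably expressing PTB-GFP, 750–1000 cells/well, treated 16 h at 37 °C with compound (23 nl of library stock), in duplicate. After paraformaldehyde fixation and Hoechst stain, imaged at 20x; PNC prevalence scored by image analysis.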
# HPGD block = inhibitors of human 15-hydroxyprostaglandin dehydrogenase (HPGD). actives 4.3% (n = 150,000). Potency, µM, for the others: at the top dose activity change, negative = inhibition, usual class: inhibitors. purified HPGD, NADH fluorescence kinetic, PGE2 substrate. P15428; also: potency is read from the fitted curve at half-maximal effect
# Target sequence (P15428 whole entry, looked up): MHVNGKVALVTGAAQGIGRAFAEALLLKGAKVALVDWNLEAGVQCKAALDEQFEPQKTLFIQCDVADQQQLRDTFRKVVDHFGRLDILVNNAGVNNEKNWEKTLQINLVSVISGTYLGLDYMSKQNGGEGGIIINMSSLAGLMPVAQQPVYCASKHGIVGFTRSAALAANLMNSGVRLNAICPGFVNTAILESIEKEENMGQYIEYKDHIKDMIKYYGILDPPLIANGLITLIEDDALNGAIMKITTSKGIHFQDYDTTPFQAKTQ
#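 20 nM HPGD preincubated 15 min at room temperature with compound in 50 mM Tris-HCl pH 8, 0.01% Tween 20. Started with 1 mM NAD+ and 30 uM prostaglandin E2; NADH fluorescence (360/450 nm) read 5 times over 30-s intervals, last minus first.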
# ALDH1A1 inh = inhibitors of human aldehyde dehydrogenase 1A1 | P00352 | Purified ALDH1A1, NADH fluorescence, propionaldehyde substrate | Potency, µM (titrated, usually from 75.3 µM), inactives show at the highest dose activity, negative = inhibition, hits mostly inhibitors | actives 7.3% (n = 220,000) | AID 1030;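 also: potency is read from the fitted curve at half-maximal effect; plate controls were no enzyme wells and a reference inhibitor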
# * hit, by the source's call; ? = inconclusive; / = not tested or not shown; [ ] = another dose, or the depositor's remark. Compounds with a hit are over-represented: about 11% of the library has one in this group of screens. Unless noted, calls follow the shape of the dose curve; as a rule, active = well fitted inhibition curve with a large enough effect (not every such curve was filed as active); inconclusive = small, poorly fitted or top-dose-only effect, or another doubt; inactive = no such curve, though single readings can be large or run the other way. Unless noted, % is scaled to controls: 0 for no effect and ±100 for the full control effect.
SMILES,IMPase Li cell,IMPase cell inh,ALOX12 inhib,PNC assembly inh,HPGD block,ALDH1A1 inh
O=S(=O)(NCC1CCCO1)c1ccc2oc3ccc(S(=O)(=O)NCC4CCCO4)cc3c2c1 (configuration not stated),11.7%[38.3 µM],-3.6,-2.5%,?,-22.2%,-1.1%
CC12C=C(/C=C/c3ccc(Br)cc3)C(C)(C1)[C@H](c1ccc(Br)cc1)CC2=O (some centres not stated),22.2%,/,/,/,-3.9%,1.8%
CCCS(=O)(=O)c1c(S(=O)(=O)CCC)c2cc(C(C)(C)C)ccn2c1C(=O)c1ccc(OC)c(OC)c1,/,8.0,/,/,/,/
Cc1onc(-c2ccccc2)c1C(=O)Nc1ccc(-c2nnc3n2CCCCC3)cc1,1.4%[38.3 µM],9.3,-3.1%,8.9,7.08µM*,2.7%
COc1ncc2nc(-c3ccccc3)c(=O)n(CCc3ccccc3)c2n1,5.9%,/,/,/,/,?
COC(=O)C1=C(C)NC(=O)NC1c1cn(-c2ccccc2)nc1-c1ccc(OC)c(Br)c1 (configuration not stated),/,2.3,/,/,/,/
O=C(CCc1nnc(-c2ccc(-c3ccccc3)cc2)o1)N1CCCCC1,11.9%,/,/,/,/,?
S=C(c1ccc(-c2ccc(Cl)cc2Cl)o1)N1CCCCC1,5.1%,1.4,-7.2%,22.0,?,14.1µM*
O=C(CCC(=O)N(CC(=O)NC1CCCC1)Cc1ccc2c(c1)OCO2)Nc1ccccn1,/,1.7,3.1%,-94.0*,/,-4.3%
CN(C)c1ccc(C(C#N)c2ccccc2)nn1 (configuration not stated),-10.4%,/,/,/,/,10µM*
CCc1nnc2c(Nc3cc(OC)c(Cl)cc3OC)nc3ccccc3n12,/,-5.2,/,/,/,/
COCCOC(=O)C1=C(C)NC(=O)NC1c1cn(-c2ccccc2)nc1-c1ccccc1 (configuration not stated),/,2.5,/,/,/,/
Cc1cnc(C(=O)Nc2ccc(C(=O)N3CCCCC3)cc2)cn1,4.1%[38.3 µM],-1.3,-2.7%,3.7,0.282µM*,-3.3%
CCCCCCCC/C=C\CCCCCCCC(=O)NCCCC(=O)O,2.2%,/,5.0%,/,-0.8%,10.5%
Cc1cc(C)cc(NS(=O)(=O)c2cnc(Cl)c(Cl)c2)c1,1.9%[38.3 µM],-2.7,-1.7%,?,-10.4%,3.55µM*
CC(Sc1nc(C(C)(C)C)cc(-c2ccccc2)c1C#N)C(=O)Nc1ccccc1 (configuration not stated),3.4%,/,0.9%,-15.6,15.8µM*,25.1µM*
O=C(O)COc1ccc(Oc2ccccc2)cc1,-6.1%,7.7,-0.1%,?,-14.3%,-3.8%
CC1CCCN(C(=O)c2ccc3c(=O)n(C4CCCC4)c(=S)[nH]c3c2)C1 (configuration not stated),16.1%,/,/,/,/,3.55µM*
COc1ccc(/C=N/NC(=O)C(Cc2c[nH]c3ccccc23)NC(=O)OCC(C)C)cc1[N+](=O)[O-] (configuration not stated),10.8%[38.3 µM],3.0,-6.1%,?,-8.0%,12.6µM*
N#C/C(=C\c1ccc(Cl)cc1)C(=O)NCC1CCCO1 (configuration not stated),/,0.6,/,/,/,/
CCOc1ccc(C(=O)Nc2ccccc2NC(C)=O)cc1OCC,5.1%,/,/,/,/,0.5%
C=CCNc1nc(Nc2ccc([N+](=O)[O-])cc2)nc(N2CCCC2)n1,8.9%,/,/,/,/,31.6µM*
CCOC(=O)c1c(-c2ccc(C)cc2)csc1/N=C/N(C)C,-7.8%,/,/,/,/,-0.4%
O=C(O)Cc1c[nH]c2ccc(O)cc12,20.8%,9.0,-4.0%,/,22.4µM*,?
O=C(N/N=C/c1ccc(O)c(O)c1O)/C(=C/c1ccc([N+](=O)[O-])cc1)NC(=O)c1ccccc1,9.9%[38.3 µM],4.5,-22.5%,28.1,25.1µM*,10µM*
SMILES,IMPase Li cell,IMPase cell inh,ALOX12 inhib,PNC assembly inh,HPGD block,ALDH1A1 inh
O=c1c(=Nc2ccccc2O)c(=O)c2ccccc12,5.9%,/,/,/,/,22.4µM*
CC(=O)C1=C(O)C(=O)N(CCO)C1c1ccccc1 (configuration not stated),1.3%,/,/,/,/,0.9%
O=C(NC(=S)Nc1ccc(N2CCOCC2)c(Cl)c1)c1cncc(Br)c1,6.9%,/,-29.1%,?,22.4µM*,7.94µM*
COc1ccc(-c2[nH]c(-c3ccc(C)cc3)nc2SCC(=O)NCC2CCCO2)cc1 (configuration not stated),/,5.5,/,/,/,/
C=CCNC(=O)c1ccccc1Cl,-9.5%[38.3 µM],-4.2,1.3%,10.6,15.8µM*,-3.3%
COc1cc(/C=C2/NC(=O)NC2=O)cc(Br)c1OCc1ccc(C(=O)O)cc1,10.0%,/,/,/,/,?
O=C(Nc1nnc(-c2ccco2)o1)c1ccc(S(=O)(=O)N2CCCC2)cc1,4.0%,/,/,/,/,35.5µM*
CCCCC[C@H](O)/C=C/C=C\C=C\[C@@H](O)C/C=C\CCCC(=O)O,17.2%,/,1.1%,/,-16.0%,-3.0%
CN(C)c1ccc(/C=N/O)cc1,15.9%,/,/,/,/,-1.2%
CCOC(=O)c1c(N)sc(=S)c2c1CCC2,-18.8%[38.3 µM],5.9,-20.5%,?,?,31.6µM*
Cc1ccccc1Nc1cccc2nonc12,-2.4%,/,-2.2%,-99.4*,-18.2%,-3.9%
O=c1c(CCc2ccccc2)nc2cnc(Oc3ccccc3)nc2n1C1CC1,-0.2%,/,/,/,/,11.2µM*
O=C(COc1ccc(Cl)cc1Cl)Nc1ccc(Cl)cn1,-2.8%[38.3 µM],8.0,-4.9%,23.3,8.91µM*,14.9%
CCCCc1ccc(NC(=O)CSCc2cc(=O)[nH][nH]2)cc1,33.9%[38.3 µM],5.9,-6.2%,36.3,-6.7%,1.7%
CCOc1cc(C(=O)Nc2cccc(-c3nc4ccccc4o3)c2)cc(OCC)c1OCC,/,1.9,/,/,/,/
CCc1c(C)sc(NC(=O)c2ccco2)c1C(=O)N1CCCCC1,5.5%[38.3 µM],-0.5,-9.7%,7.3,-4.2%,25.1µM*
CCOC(=O)C(=O)/C(=C\N(C)C)c1onc(-c2ccccc2)c1C(=O)OC,5.0%[38.3 µM],-10.5[1.84 µM],0.7%,22.0,-11.5%,?
COC(=O)c1ccc(C(NC(=O)OCc2ccccc2)/C(F)=C/[C@@H](C)C(=O)NCCN2CCOCC2)cc1 (some centres not stated),-11.4%,/,-1.2%,/,-10.4%,-12.2%
CC1=NCC[N@@+]1(CCc1ccccc1)Cc1ccccc1,7.5%,/,7.1%[11.4 µM],/,-5.3%,-9.1%[13.5 µM]

# Bioassay records: PubChem BioAssay, National Center for Advancing Translational Sciences (NCATS)
